Assay outcomes (PubChem BioAssay)
This is a sample that favours compounds with a hit; in the whole collection about 11% have one here.
SW480 rerep – DNA re-replication induction in SW480 cells | SW480 DNA re-replication, Hoechst DNA content imaging, 48 h | Potency, µM (titrated, usually from 46.1 µM), inactives show at the highest dose re-replication activation, actives largely listed as activators | hit rate 1.8% among 340,000; further: potency means the concentration at half of the fitted maximal effect; % of control where 0% means no effect; nearly all actives have a fitted effect of over 55% in size
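250 cells/well; 23 nL cpd via pin tool; 48 hr, 37 C, 5% CO2; Hoechst 40 min; imager read of total nuclear intensity, ex 405/em 500-530 nm.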
IL1B secr inh – inflammasome signaling inhibition, IL-1 beta readout; THP-1 LPS/ATP IL-1B secretion, AlphaLISA, 16 h; stronger effect = lower value; activity change, % at 57.5 µM; hit rate 4.7% among 360,000; in the data active means activity change below about -50%; inconclusive means mostly about -30% to -49%; further: on the % scale 0 is the no-effect control and ±100 the full control effect
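Secreted IL-1B measured by AlphaLISA bead assay after 16 h compound exposure of THP-1 cells; compounds (final up to 57.5 uM) added 1 h before LPS (250 ng/mL) and ATP (1.25 mM) stimulation; lower signal means less secretion.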
MCF10A rereplic – DNA re-replication induction in MCF 10a cells. Potency, µM (doses to about 46.1 µM), without a hit: at the top dose activity, positive = re-replication, hits mostly activators. MCF 10A DNA re-replication, Hoechst nuclear intensity, 48 h. hit rate 2.9% among 350,000. AID 624296; further: potency means the concentration at half of the fitted maximal effect; % of control where 0% means no effect; nearly all actives have a fitted effect of over 50% in size
RORg inh – ROR gamma (mouse) transcription inhibition; Potency, µM (highest dose often 53.6 µM), for inactives: at the top dose activity change, negative = inhibition, most hits filed as inhibitors; AID 2551; hit rate 5.4% among 310,000; Drosophila S2 Gal4-RORgamma UAS-luciferase reporter, 20 h; further: potency means the concentration at half of the fitted maximal effect; on the % scale 0 is the no-effect control and ±100 the full control effect; nearly all actives have a fitted effect of over 60% in size
Target sequence (P51450 whole entry, looked up, the tested form may be a part): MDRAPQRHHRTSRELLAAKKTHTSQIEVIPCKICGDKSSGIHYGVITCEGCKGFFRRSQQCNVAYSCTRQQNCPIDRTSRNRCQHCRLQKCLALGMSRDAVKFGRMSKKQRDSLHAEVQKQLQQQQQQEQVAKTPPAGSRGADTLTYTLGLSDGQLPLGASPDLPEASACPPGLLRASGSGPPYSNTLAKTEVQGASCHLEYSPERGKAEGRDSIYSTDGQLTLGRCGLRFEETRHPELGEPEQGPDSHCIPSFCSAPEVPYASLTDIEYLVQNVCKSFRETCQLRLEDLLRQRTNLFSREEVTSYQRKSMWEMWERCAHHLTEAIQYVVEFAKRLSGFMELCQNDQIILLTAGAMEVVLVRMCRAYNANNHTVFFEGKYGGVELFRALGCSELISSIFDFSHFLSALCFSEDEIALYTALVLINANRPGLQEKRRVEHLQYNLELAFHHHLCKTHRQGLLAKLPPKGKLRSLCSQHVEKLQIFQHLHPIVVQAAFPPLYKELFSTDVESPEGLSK
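Stable Schneider cell line, Gal4 DNA-binding domain fused to ROR gamma, UAS-luciferase. Cmpd 1 hr RT → CuSO4 700 uM final → 20 hr RT → luciferase reagent 10 min → luminescence.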
VP16 counter – Gal4-VP16 reporter inhibition counter-screen; Drosophila S2 Gal4-VP16 UAS-luciferase, luminescence, 20 h; Potency, µM (highest dose often 53.6 µM), inactives show at the highest dose activity, negative = inhibition, most hits filed as inhibitors; hit rate 3.5% among 310,000; AID 2546;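 further: Gal4-VP16 expression switched on by copper sulfate through the metallothionein promoter; potency means the concentration at half of the fitted maximal effect; on the % scale 0 is the no-effect control and ±100 the full control effect; nearly all actives have a fitted effect of over 50% in size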
Numbers without * were called inactive; ! = repeats disagree; [ ] = dose if it differs, or a comment. Unless noted, the call rests on the fitted dose curve; in most records, active means well fitted curve in the direction sought with a large enough effect; inconclusive means small, poorly fitted or top-dose-only effect, or another doubt; inactive means no such curve, though single readings can be large; an effect the other way counts as inactive or inconclusive.

For COc1ccccc1CCC(=O)Nc1ccc2c(c1)c(=O)n(C)n2C the results were IL1B secr inh 0.0.
NC(=O)CSc1nc2ccccc2n1-c1ccccc1 was read as SW480 rerep 3.9%, IL1B secr inh 15.3, MCF10A rereplic -10.0%, RORg inh 5.9% and VP16 counter 6.7%.
Screening CCC(Sc1ccc(C(=O)O)cc1)C(=O)O (configuration not stated) returned SW480 rerep -3.7%, IL1B secr inh 25.0, MCF10A rereplic 9.6%, RORg inh -13.4% and VP16 counter -0.3%.
`Cc1ccc(C(=O)NNC2=NCCC2)cc1` gave SW480 rerep 6.3%, IL1B secr inh 12.2, MCF10A rereplic 2.3%, RORg inh 10µM* and VP16 counter 17.8µM*.
COCCn1c(=NC(=O)CSC(C)=O)sc2cc(OC)ccc21 was read as SW480 rerep -9.5%, IL1B secr inh -21.4, MCF10A rereplic 16.2%, RORg inh -19.4% and VP16 counter -4.3%.
Screening COc1ccc(-c2cc3nc(-c4ccccc4)cc(N4CCC(O)CC4)n3n2)cc1 returned SW480 rerep -8.5%, IL1B secr inh -151.5*, MCF10A rereplic 17.8%, RORg inh 4.4% and VP16 counter -21.5%.
For Cc1ccc(-c2cc3nc(-c4ccccc4)cc(N4CCC5(CC4)OCCO5)n3n2)cc1 the results were SW480 rerep 18.4µM*, IL1B secr inh 0.0, MCF10A rereplic inconclusive, RORg inh inconclusive and VP16 counter 9.1%.
For CN(C)C1=NCCN1CCC1CCCCC1 the results were SW480 rerep -5.9%, IL1B secr inh -2.5 and MCF10A rereplic 9.2%.
For COc1cccc(C=NNc2nc3ccccc3s2)c1OC the results were SW480 rerep inconclusive, IL1B secr inh 25.4 and MCF10A rereplic inconclusive.
COCCn1c(-c2ccccc2F)n[nH]c1=S was read as SW480 rerep 0.2%, IL1B secr inh 17.5, MCF10A rereplic -3.1%, RORg inh 7.7% and VP16 counter -1.5%.
For COc1ccc(-c2nc(-c3ccncc3)no2)c(OC)c1 the results were SW480 rerep -3.5%, IL1B secr inh -5.0, MCF10A rereplic 2.5%, RORg inh 7.94µM* and VP16 counter inconclusive.
For O=C(NCCC1=CCCCC1)c1ccc([N+](=O)[O-])cc1 the results were IL1B secr inh 3.9, MCF10A rereplic 0.6%, RORg inh inconclusive and VP16 counter inconclusive.
`Cc1ccc(C#CC2C=CC(Oc3ccc4c(c3)OCO4)C(CO)O2)c(C)c1` (configuration not stated) gave RORg inh 17.9%[10 µM] and VP16 counter -5.7%[10 µM].
Cc1ccc(/C=C/C(=O)Nc2ccc(Oc3ccccc3)cc2)o1 was read as SW480 rerep 1.1%, IL1B secr inh -82.8*, MCF10A rereplic inconclusive, RORg inh 32.2% and VP16 counter inconclusive.
For O=C(CC(=O)c1ccccc1O)c1cccc(F)c1 the results were SW480 rerep 19.0%, IL1B secr inh 28.3, MCF10A rereplic inconclusive, RORg inh 7.08µM* and VP16 counter inconclusive.
`O=C(CSc1ccccc1)Nc1cccc(NC(=O)c2ccco2)c1` gave SW480 rerep -3.6%, IL1B secr inh 18.3, MCF10A rereplic 2.2%, RORg inh 2.7% and VP16 counter 1.1%.
Cc1cc(O)ccc1N/C=C(\C#N)c1nc2ccccc2o1 was read as SW480 rerep inconclusive, IL1B secr inh 3.2, MCF10A rereplic 18.4µM*, RORg inh 14.1% and VP16 counter -12.6%.
For C/C(=N/NC(=O)c1cc(-c2ccccc2)nc2c(Cl)cccc12)c1cccnc1 the results were SW480 rerep 12.4%, IL1B secr inh -0.8, MCF10A rereplic 5.0%, RORg inh 17.8µM* and VP16 counter 11.2µM*.
`COc1ccc(CC(=O)NCC(C)(C)N2CCOCC2)cc1` gave SW480 rerep -2.0%, IL1B secr inh -6.3, MCF10A rereplic -0.3%, RORg inh 6.1% and VP16 counter -0.1%.
For Cc1ccccc1C1c2[nH]c3ccccc3c2C[C@H]2C(=O)N(c3ccccc3C(=O)NCCCN3CCOCC3)C(=O)N12 (some centres not stated) the results were SW480 rerep inconclusive, IL1B secr inh -7.1, MCF10A rereplic 11.6µM*, RORg inh -7.0% and VP16 counter -3.2%.
Screening CCOc1ccccc1Nc1cc(C)nc2ccc(C)cc12 returned SW480 rerep -2.8%, IL1B secr inh -96.0* and MCF10A rereplic inconclusive.
CCOC(=O)c1nnn(CC(=O)N2N=C(c3ccccc3)CC2c2ccccc2)c1C(=O)OCC (configuration not stated) was read as SW480 rerep -2.5%, IL1B secr inh 21.3, MCF10A rereplic 3.2%, RORg inh 12.6µM* and VP16 counter -18.8%.
CCCCOC(=O)CSC1=C(C#N)C(c2ccccc2OCC)C(C#N)C(=O)N1 (configuration not stated) was read as SW480 rerep 10.3µM*, IL1B secr inh 14.5, MCF10A rereplic inconclusive, RORg inh -13.4% and VP16 counter -8.9%.
Cc1cccc(-n2c(CNC(=O)Cc3ccccc3)n[nH]c2=S)c1 was read as SW480 rerep -1.6%, IL1B secr inh 4.0, MCF10A rereplic 1.3%, RORg inh -31.7% and VP16 counter 9.1%.
For CCN1C(=O)S/C(=C\c2ccc(N3CCOCC3)cc2C)C1=O the results were SW480 rerep 1.6%, IL1B secr inh -54.2*, MCF10A rereplic 13.4%, RORg inh 16.0% and VP16 counter 2.6%.
For Cc1cc(C)n(-c2ncnc3sc4c(c23)CCCC4)n1 the results were SW480 rerep 0.5%, IL1B secr inh 6.3, MCF10A rereplic -7.3%, RORg inh -3.9% and VP16 counter -4.6%.
Screening CC(C)C[C@@H](CN1CCCC1CN1C(=S)NC[C@@H]1Cc1ccc(O)cc1)N1C[C@H](Cc2ccc(O)cc2)N(CC2CCCCCC2)C1=S (some centres not stated) returned SW480 rerep 4.1%, IL1B secr inh -82.7* and MCF10A rereplic inconclusive.
`Nc1c(C(=O)Nc2ccc3c(c2)OCCO3)nnn1Cc1ccc(Br)cc1` gave SW480 rerep 5.1%, IL1B secr inh 4.1 and MCF10A rereplic -1.0%.
COc1ccc(-c2ccc(CCC(=O)O)n2-c2ccccc2O)cc1 was read as SW480 rerep 20.6µM*, IL1B secr inh 20.2, MCF10A rereplic 1.84µM*, RORg inh 1.3% and VP16 counter -0.4%.
For Cc1ccc(Cn2cc(CN3CC(N4CCSCC4)CS3(=O)=O)nn2)cc1 (configuration not stated) the results were IL1B secr inh -3.7.
`CNc1cc(-n2nc(C)cc2-c2ccccc2)ncn1` gave SW480 rerep 0.1%, IL1B secr inh 15.8, MCF10A rereplic -3.1%, RORg inh -21.5% and VP16 counter 0.7%.
For CCn1nc(NC(=O)Cc2ccc(OC)cc2)c2cc3cccc(C)c3nc21 the results were SW480 rerep inconclusive, IL1B secr inh -8.9, MCF10A rereplic 4.11µM*, RORg inh -28.6% and VP16 counter -6.3%.
Screening CC(C)(C)c1ccc(C(=O)N/C(=C/c2cccs2)C(=O)NCc2ccco2)cc1 returned SW480 rerep -3.3%, IL1B secr inh -68.3*, MCF10A rereplic 3.5%, RORg inh -10.6% and VP16 counter -11.9%.
COc1ccc2[nH]c3c(N4CCc5ccccc5C4)ncnc3c2c1 was read as SW480 rerep inconclusive, IL1B secr inh -97.5*, MCF10A rereplic 3.66µM*, RORg inh inconclusive and VP16 counter 12.6µM*.
